High-throughput results deposited in PubChem by National Center for Advancing Translational Sciences (NCATS).
ATXN viability: viability counter-screen for ATXN expression inhibitors | Potency, µM (highest dose often 56.7 µM), hits mostly cytotoxic | AID 651635 | 0.49% of 400,000 active | S2 cells (HEK-293 line with an ATXN2-luciferase reporter) viability, CellTiter-Fluor protease fluorescence, 24 h; also: potency is read from the fitted curve at half-maximal effect; nearly all actives have a fitted effect of over 40% in size
HepG2 viability: counter-screen for TGF-b inhibitors: cytotoxicity in HepG2 cells | HepG2 CAGA-GFP viability, ATP luminescence, 18 h | Potency, µM (series often up to 46.1 µM), for the others: top-dose activity change, negative = cytotoxicity, hits mostly cytotoxic | AID 588856 | 0.76% of 410,000 active; also: potency is read from the fitted curve at half-maximal effect
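CellTiter-Glo luminescence gave cytotoxicity after 18 hours at 37 degrees C. The cells were HepG2 CAGA-GFP in 1% FBS DMEM, stimulated with 500 pg/mL TGF-beta after compound addition. %Activity was normalised to no-cell wells (complete cell-killing) and DMSO (no toxicity), and curves were fitted and classified.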
DRD3 agonist: activates the human D3 dopamine receptor; P35462; D3R DiscoveRx beta-arrestin cells, luminescence, 90 min; max activation, %; 0.58% of 410,000 active; AID 652048; in the data active = max activation above about 30%; also: 0% is about no effect
Target sequence (P35462 whole entry, looked up): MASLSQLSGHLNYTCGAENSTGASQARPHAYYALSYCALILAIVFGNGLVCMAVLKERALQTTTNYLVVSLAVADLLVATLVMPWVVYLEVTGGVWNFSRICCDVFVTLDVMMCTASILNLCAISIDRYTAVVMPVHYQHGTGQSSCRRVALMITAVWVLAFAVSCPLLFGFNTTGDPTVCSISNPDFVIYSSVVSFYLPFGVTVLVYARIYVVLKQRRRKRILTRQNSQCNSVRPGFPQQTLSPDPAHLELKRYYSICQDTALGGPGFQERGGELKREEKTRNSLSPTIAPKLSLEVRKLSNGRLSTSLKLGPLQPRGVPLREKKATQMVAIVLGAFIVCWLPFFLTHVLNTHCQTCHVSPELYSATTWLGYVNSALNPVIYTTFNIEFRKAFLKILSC
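Cells at 1500/well, incubated overnight, then treated with pinned compounds (dopamine as control) for 90 min at 37 degrees C. DiscoveRx reagent added for 30 - 60 minutes at room temperature; luminescence read.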
ATXN2 expr inh: ATXN2 expression inhibition. AID 1745845. HEK-293 ATXN2-luciferase reporter, luminescence, 24 h. Potency, µM (highest dose often 57 µM), for the others: top-dose activity change, negative = inhibition, most hits filed as inhibitors. 0.72% of 360,000 active; also: potency is read from the fitted curve at half-maximal effect; % is scaled to controls: 0 for no effect and ±100 for the full control effect; nearly all actives have a fitted effect of over 55% in size
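qHTS (up to 57 uM final) was run with 24 h compound exposure of reporter cells at 37 °C. Each well was multiplexed: SteadyGlo luminescence measured ATXN2-luciferase expression after a fluorogenic Gly-Phe-AFC viability readout (25 uM final).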
D3 antag: antagonists of human D3 dopamine receptor. P35462. D3R cells, DiscoveRx beta-arrestin luminescence, antagonist mode; active compounds read low. max response, negative = inhibition, %. 2.5% of 360,000 active; in the data active = max response below about -50%; inconclusive = no clear call, values can overlap the other calls; also: % is scaled to controls: 0 for no effect and ±100 for the full control effect
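Cells plated overnight at 1500 cells/well, then exposed to library compounds with dopamine controls for 90 minutes at 37 degrees C. DiscoveRx reagent added for 30–60 minutes at room temperature; luminescence read, quantitative HTS format.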
TGFb SMAD3 inh: inhibitors of TGF-b signaling; AID 588855; Potency, µM (series often up to 46.1 µM), inactives show at the top dose activity, negative = inhibition, usual class: inhibitors; 1.2% of 410,000 active; HepG2 CAGA-GFP TGF-b/SMAD3 reporter, GFP fluorescence, 18 h; TGF-beta stimulated, 500 pg/mL final; also: potency is read from the fitted curve at half-maximal effect; % is scaled to controls: 0 for no effect and ±100 for the full control effect; nearly all actives have a fitted effect of over 65% in size
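GFP signal (ex488/em500-530) from TGF-beta-stimulated HEPG2 CAGA-GFP cells, 500 pg/mL final, 18 h at 37 degrees C in DMEM plus 1% FBS, normalized to unstimulated and DMSO-stimulated controls.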
The depositor's hits bear a star; i = inactive; ? = inconclusive; . = no result shown; + = active, no number; ! = not confirmed by another sample. Hits are enriched below; roughly 4.8% of the tested compounds scored in any of these assays. Unless noted, calls follow the shape of the dose curve; as a rule, active = well fitted curve in the direction sought with a large enough effect; inconclusive = small, poorly fitted or top-dose-only effect, or another doubt; inactive = no such curve, though single readings can be large; an effect the other way counts as inactive or inconclusive.

SMILES	ATXN viability	HepG2 viability	DRD3 agonist	ATXN2 expr inh	D3 antag	TGFb SMAD3 inh
COc1ccc(-c2cc3c(=O)n(CC(=O)NCCCN4CCC(Cc5ccccc5)CC4)ncn3n2)cc1	i	-13.2%	-23.1	?	-100.9*	-6.7%
Cc1ccc(CNC(=O)Cn2ccn(-c3ccc(F)cc3)c(=O)c2=O)cc1	i	-17.1%	-1.8	-7.6%	.	-0.5%
O=C(Nc1ccc(Oc2cccc(C(F)(F)F)c2)nc1)c1ccco1	?	-22.2%	10.2	-14.5%	9.8	-2.8%
Cc1ccc(S(=O)(=O)/N=C2/NC(=O)/C(=C/c3ccc(Br)o3)S2)cc1	i	-6.1%	-1.2	-9.4%	13.3	-9.4%
CCN(CC)c1ccc(NC(=O)c2ccc(Br)o2)c(C)c1	i	21.8%	2.0	3.9%	-73.2*	-21.7%
O=C(c1ccc(Br)cc1)N1CCN(Cc2ccccc2)CC1	i	-16.9%	-4.5	-4.4%	?	17.1%
CCN(CC)CCOC(=O)c1cc(Cl)c(N)cc1OC	i	-4.0%	-69.6	-5.2%	-58.0*	3.2%
COc1ccc(C2=C(C(C)=O)Sc3nnc(-c4ccc(Cl)cc4)n3N2C(C)=O)cc1OC	.	0.5%	1.2	.	.	1.8%
CCCCN(CCCNC(=O)c1cc(Nc2cccc(SC)c2)nc2ccccc12)Cc1ccccc1	.	12.6µM*	-16.3	.	.	15.8µM*
CCN(C(=O)Cn1cc(C(=O)c2ccc(F)cc2)c(=O)c2ccc(C)nc21)c1cccc(C)c1	i	-1.9%	-1.6	-8.1%	.	-31.8%
CCC1Nc2ncnc(N3CCN(c4ccccc4)CC3)c2N(Cc2ccccc2)C1=O (stereo not given)	?	-10.9%	-59.9	-30.9%	-142.4*	?
O=C(c1cnsn1)N1CCC(CO)(Cc2cccc(F)c2)CC1	i	-30.0%	13.2	50.9%	1.2	-6.6%
O=C1CC2(CCCC2)CC(=O)N1CCCCN1CCN(c2ncccn2)CC1	i	-25.4%	-89.1	-2.3%	-100.0*	8.2%
CCCCC(=O)Nc1cccc(NC(=O)CC)c1	i	-3.7%	0.7	0.9%	10.6	4.2%
O=C(c1cnn(-c2nccc(-c3ccco3)n2)c1C1CC1)N1CCCCC1c1cccnc1 (stereo not given)	i	.	.	.	.	.
CN1C/C(=C/c2ccccc2[N+](=O)[O-])C(=O)/C(=C\c2ccccc2[N+](=O)[O-])C1	.	-31.7%	-27.3	?	-90.4*	3.16µM*
Cc1ccc(S(=O)(=O)N[C@H](CNCc2ccccc2)C(C)C)cc1	.	.	-16.6	.	-90.6*	.
COc1cc(CN(C(=O)COc2ccc(Cl)cc2)c2ccccn2)cc(OC)c1OC	i	-25.9%	-7.5	1.7%	.	-22.9%
COc1ccc(C2Nc3ccccc3C(=O)N2c2cccc3ccccc23)cc1COc1c(C)cccc1C (stereo not given)	.	3.3%	.	.	.	25.0%
COC(=O)N/N=C/c1ccc(OS(=O)(=O)c2ccc(C)cc2)c(OC)c1	i	-17.2%	-21.6	6.6%	-19.1	-1.4%
O=S1(=O)CCOC[C@H](CC2CCCCC2)N1Cc1ccccc1Br	i	7.08µM*!	6.0	-20.0%	60.4	12.6µM*
COc1cc2c(cc1NC(=O)C(C)N1CCN(S(=O)(=O)c3ccccc3[N+](=O)[O-])CC1)oc1ccccc12 (stereo not given)	i	-20.4%	16.5	16.8%	-11.5	10.7%
CCCCC(=O)/C=C/n1c(=S)oc2ccccc21	?	-57.9%	-1.9	?	-3.1	5.01µM*
CC1(C)Cc2c(ccc3ccccc23)/C(=C/C#N)N1	i	-14.8%	-12.5	-21.8%	+	?
CCc1cc2cc(C)cc(C)c2nc1SCC(=O)N1CCN(C(=O)c2ccco2)CC1	?	1.5%	18.1	-17.3%	36.3	?
SMILES	ATXN viability	HepG2 viability	DRD3 agonist	ATXN2 expr inh	D3 antag	TGFb SMAD3 inh
COc1ccccc1C(C)NCC(=O)NCc1ccc(C)cc1 (stereo not given)	i	-0.9%	-36.4	-0.5%	-58.5*	19.2%
COc1ccccc1C(=O)Nc1sc(C(=O)N2CCCC2)c(C)c1C#N	i	-2.7%	5.7	-0.4%	-2.1	-6.0%
Cc1cc2ccccc2c(=O)n1CC(=O)NCC(=O)N1CCN(c2ccccc2)CC1	i	-79.6%	-7.7	-7.5%	-52.1*	-10.3%
COc1ccc(F)cc1C(=O)C1CCCN(Cc2ccc3c(c2)OCCO3)C1 (stereo not given)	i	-25.3%	-3.5	.	-105.3*	-6.6%
O=C(NS(=O)(=O)c1ccc2c(c1)OCCO2)c1ccccc1	i	6.6%	2.3	2.7%	-85.2*	31.2%
CNC(=S)NNC(=O)COc1cccc(C)c1C	i	-2.9%	-4.7	1.7%	-62.1*	2.0%
O=C(NC(C(=O)c1ccccc1)N1CCOCC1)c1ccccc1 (stereo not given)	i	-3.8%	-1.3	45.8%	-2.7	-22.7%
COc1ccccc1-c1csc2ncnc(Sc3nnnn3C)c12	i	-12.8%	.	-18.4%	.	?
CC(C)(C)NC(=O)COC(=O)c1c2c(nc3ccccc13)CCC2	?	2.4%	13.9	-8.8%	43.5	-10.7%
COc1ccc(OC(F)(F)F)cc1CC1(C)C(=O)Nc2ccc(-c3ccsc3)cc21 (stereo not given)	.	-103.0%	9.3	-13.2%	-16.8	12.6µM*
CC1CC=CC2C1C(=O)N(Cc1ccccc1)C2c1ccc(F)c(-c2ccc(N(C)C)cc2)c1 (stereo not given)	.	-3.1%	.	.	.	-5.1%
CCSC1=NC2(CCN(C(=O)NC3CCCCC3)CC2)N=C1c1ccc(Cl)cc1	i	5.8%	6.8	10.1%	.	2.2%
Cc1ccc(C)c(C(=O)C(C)OC(=O)c2cccn2C)c1 (stereo not given)	i	-1.5%	-1.3	0.0%	-50.5*	?
Cc1ccc(-n2ncc3c(N4CCN(c5ccccc5)CC4)ncnc32)c(C)c1	i	-38.9%	36.5*	0.0%	33.1	-6.1%
COc1cc(=O)n2c(c1C(=O)NCc1ccc3c(c1)OCO3)CCN(C(=O)c1ccccc1F)CC2	i	.	.	.	.	.
c1ccc(CN2CCN(C(c3ccccc3)c3nnnn3Cc3ccccc3)CC2)cc1 (stereo not given)	i	-28.9%	-9.6	-0.5%	0.0	?
